Rows were chosen to be rich in hits. Some 2% of all compounds tested hit in one or more screens of this group.
LGR2 antag: blocks bursicon-induced cAMP signaling via Drosophila LGR2; HEK293 LGR2, CRE-luciferase, bursicon-stimulated, 4 h; inhibition, % at 9.99 µM; hit rate 0.35% among 380,000;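 active = drop in luminescence signal, shown as inhibition above about 50% in the replicate tests, limit read from the data, passing the limit was not always enough; inconclusive = probably only some replicates passing the limit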;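 also: agonist challenge used bursicon conditioned medium at about half maximal strength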
CF NFkB block: inhibitors of cystic fibrosis induced NF-kB | KKLEB NF-kB-GFP reporter, PAF-induced, GFP fluorescence overnight | inhibition, % at 5 µM | hit rate 0.86% among 360,000 | AID 588850;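 active = at least 50% inhibition at 5 µM, scaled per plate between neutral and stimulator controls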;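 also: PAF is a Pseudomonas aeruginosa culture filtrate used as stimulus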
EWS-Fli inh: blocks EWS/Fli oncoprotein-driven transcription; AID 651661; inhibition, % at 12.6 µM; A673 NR0B1-luciferase reporter, viability-normalised; hit rate 0.67% among 350,000;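 active = mean inhibition of at least 50% after viability correction, with every replicate also passing that limit; inconclusive = mean reaches 50% but only one of two replicates passes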;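 also: firefly luciferase signal divided by Alamar Blue viability fluorescence both relative to DMSO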
KKLEB cytotox: CF airway cell cytotoxicity counter-screen; KKLEB CF airway cells viability, ATPlite luminescence, overnight; stronger effect = lower value; cells stimulated with P. aeruginosa culture filtrate; activity change (cytotoxicity), % at 5 µM; hit rate 0.36% among 360,000;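 active = corrected activity change at or below -50% at 5 µM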
PAX8 reporter: inhibitors of PAX8 transcriptional activity in RMG-I cells | RMG-I TPO-luciferase reporter, SteadyGlo, 24 h | inhibition, % at 12.6 µM | hit rate 1.2% among 360,000;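 active = mean replicate inhibition at least 60% with every replicate also reaching 60%; inconclusive = only one of the two criteria is met; inactive = mean below 60% and not all replicates reaching 60%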;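 also: luciferase light reporting Pax8 driven TPO promoter activity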
Shn3 inh set2: Schnurri-3 reporter inhibition in Clone20 osteoblasts | Clone20 osteoblast Shn3 3'UTR firefly luciferase, 24 h | inhibition, % at 12.5 µM | hit rate 0.52% among 360,000;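 active = mean inhibition of at least 75% with every replicate also reaching 75%; inconclusive = mean inhibition at least 75% but some replicate below; inactive = mean inhibition below 75%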
Hits are given with their value; i = inactive; ? = inconclusive; nt = no result shown; ! = not confirmed by another sample.

SMILES	LGR2 antag	CF NFkB block	EWS-Fli inh	KKLEB cytotox	PAX8 reporter	Shn3 inh set2
Cc1ccccc1-c1ccc([C@@H]2[C@H](CO)N3CCCCN(C(=O)Nc4cccc(F)c4)C[C@@H]23)cc1	i	nt	61.4	nt	107.9	nt
C[C@@H]1C[C@H]2[C@@H]3CCC4=CC(=O)C=C[C@]4(C)[C@@]3(F)[C@@H](O)C[C@]2(C)[C@H]1C(=O)CO	i	71.6	i	i	i	i
COc1ccc(C(=O)N(Cc2ccco2)Cc2cccs2)c(O)c1	nt	i	nt	i	nt	i
C/C(Cl)=C\Cn1c(NCCc2ccccc2)nc2c1c(=O)n(C)c(=O)n2C	i	i	i	i	nt	88.2
C[C@@H]1CCCCO[C@H](CN(C)C(=O)Nc2ccc(C(F)(F)F)cc2)[C@@H](C)CN([C@@H](C)CO)C(=O)c2cc(NS(=O)(=O)c3ccccc3)ccc2O1	i	nt	i	nt	80.9	nt
C=CCNC(=O)[C@H]1[C@@H]2C(=O)O[C@@H](c3ccccc3)[C@@H](c3ccccc3)N2[C@@H](c2ccccc2OCCO)[C@]12C(=O)Nc1ccc(C#CCC(C(=O)OC)C(=O)OC)cc12	nt	nt	54.0	nt	nt	nt
C[C@@H]1CN([C@@H](C)CO)C(=O)Cc2cc(NC(=O)Cc3ccccc3)ccc2O[C@H]1CN(C)Cc1ccc(-c2ccccc2)cc1	i	nt	i	nt	79	nt
Cc1cccc(NC(=O)/C=C/c2ccc([N+](=O)[O-])s2)c1	i	i	68	i	73	91
CCOc1ccc(CCNC(=O)CSc2nn(-c3ccc(C)c(Cl)c3)c(=S)s2)cc1OCC	i	i	i	i	81.5	i
CN(C)c1ccc(C(=O)OCC(=O)NCCC2=CCCCC2)cc1	i	i	i	i	i	i
CC(C)=NNc1ncnc2nc[nH]c12	nt	i	i	i	70	i
Cc1ccc(-c2csc(Nc3ccccn3)n2)cc1	81	i	i	i	i	i
N#CC(C#N)=C(Nc1ccc(F)cc1)SCc1cccc(F)c1	53	i	nt	i	77	i
C[C@@H]1CCCCO[C@H](CN(C)C(=O)Nc2ccc(F)cc2)[C@H](C)CN([C@@H](C)CO)C(=O)c2cc(NC(=O)C3CCCCC3)ccc2O1	i	nt	i	nt	i	nt
C[C@@H]1CN([C@H](C)CO)C(=O)c2cc(C#CCN(C)C)cnc2O[C@H]1CN(C)C(=O)Cc1cccnc1	i	nt	i	nt	nt	nt
CC(C)C(=O)NC(c1ccc(Cl)cc1Cl)c1ccc2cccnc2c1O (stereo unspecified)	i	i	i	i	i	87.0
c1csc(CNc2ncnc3ccc(-c4ccc5c(c4)OCCO5)cc23)c1	i	i	i	i	i	i
Cc1ccc(S(=O)(=O)N(C)C[C@@H]2Oc3ccc(NC(=O)CCCCCC(=O)Nc4ccccc4N)cc3CC(=O)N([C@@H](C)CO)C[C@H]2C)cc1	i	nt	i	nt	i	nt
COc1ccc(-c2cccc(-c3cc(=O)oc4cc(OC)cc(OC)c34)c2)cc1	i	i	52.8	i	i	i
CCOC(=O)c1c(NC(=O)/C=C/C(=O)O)sc(C)c1-c1ccc(C(C)(C)C)cc1	i	65.7	i	-85.8	i	i
O=C1NC(Cc2ccccc2)c2nc3cc(F)ccc3c(=O)n2-c2cc3ccccc3cc21 (stereo unspecified)	i	i	i	i	62	i
COc1ccc(/C=C2/CCc3ccccc3C2=O)cc1OC	i	i	nt	i	i	i
CCC(=O)Nc1ccc2c(c1)C(=O)N(C)C[C@H](OC)[C@@H](C)CN(Cc1ccccc1)[C@H](C)CO2	i	nt	i	nt	nt	nt
CC(=O)Nc1ccc(S(=O)(=O)c2ccnc3cc(Cl)ccc23)cc1	?	i	i	i	110	i
CC(C)NC(=O)N(C)C[C@@H]1OCc2ccccc2-c2ccccc2C(=O)N([C@H](C)CO)C[C@H]1C	i	nt	i	nt	nt	nt
SMILES	LGR2 antag	CF NFkB block	EWS-Fli inh	KKLEB cytotox	PAX8 reporter	Shn3 inh set2
COCC(=O)N[C@H]1C=C[C@@H](CC(=O)N2CCCCC2)O[C@@H]1CO	i	nt	i	nt	i	nt
COc1ccc(-c2nnc(SCC(=O)c3ccc(C)o3)o2)cc1	i	i	i	i	nt	i
Cc1ccc(S(=O)(=O)Nc2cccc3c2O[C@@H](CN(C)Cc2ccccc2)[C@@H](C)CN([C@@H](C)CO)C3=O)cc1	i	nt	i	nt	i	nt
COc1ccc(C(C)(O)c2nc(-c3ccccc3C)cs2)cc1 (stereo unspecified)	i	i	59.7	i	i	i
C[C@H]1CN([C@@H](C)CO)C(=O)c2cccc(NC(=O)C3CCOCC3)c2O[C@@H]1CN(C)S(=O)(=O)c1cn(C)cn1	i	nt	i	nt	nt	nt
C=CCN1C(=O)[C@]2(O[C@H](CCn3cc([C@H](O)c4ccccc4)nn3)[C@@H]([Si](C)(C)c3ccc(OC)cc3)[C@@H]2C)c2cc(N3CCOC3=O)ccc21	nt	nt	i	nt	i	nt
C[C@@H]1CN([C@H](C)CO)C(=O)c2cccc(NC(=O)C3CCOCC3)c2O[C@H]1CN(C)Cc1ccccc1	i	nt	i	nt	i	nt
CCOC(=O)c1sc(/N=C/N(C)C)nc1C	i	i	i	i	117	i
COc1cccc(C#Cc2cnc3c(c2)C(=O)N([C@H](C)CO)C[C@H](C)[C@@H](CN(C)C(=O)C2CCOCC2)O3)c1	i	nt	i	nt	i	nt
Cc1ccc(S(=O)(=O)Nc2ccc3c(c2)C(=O)N([C@@H](C)CO)C[C@H](C)[C@@H](CN(C)C(=O)Nc2ccc(C(F)(F)F)cc2)OCCCC[C@@H](C)O3)cc1	i	nt	i	nt	74.7	nt
c1ccc(Cn2ncc3c(N4CCN(c5ccccc5)CC4)ncnc32)cc1	66	i	i	i	i	i
C[C@H]1CN([C@@H](C)CO)S(=O)(=O)c2ccc(-c3ccc(C#N)cc3)cc2O[C@H]1CN(C)Cc1cccc(F)c1	i	nt	i	nt	i	nt
CCOc1ccc(N/C(SCc2cccc([N+](=O)[O-])c2)=C(/C#N)C(N)=O)cc1	i	i	i	i	i	i
Cc1ccc(-c2csc3ncnc(N4CCc5ccccc5C4)c23)cc1	i	i	nt	i	i	i
C[C@@H]1CN([C@@H](C)CO)C(=O)Cc2cc(NC(=O)CCCCCC(=O)Nc3ccccc3N)ccc2O[C@H]1CN(C)Cc1ccncc1	i	nt	i	nt	i	nt
CC(C)(C)c1ccc(CN2C3=NCCCN3c3ccccc32)cc1	nt	i	nt	i	i	88.4
Cc1cc(C)c2c(c1)/C(=C/C(=O)c1ccc(Br)s1)C(=O)N2	nt	i	nt	-61	nt	i
COCCOC(=O)c1[nH]c2c(c1C)C(=O)CC(c1ccco1)C2 (stereo unspecified)	i	i	65	i	i	i
Cc1cc(Br)c2c(c1)/C(=C/C(=O)c1cccs1)C(=O)N2	i	i	i	i	i	97
C[C@@H]1CN([C@H](C)CO)C(=O)c2cccc(NS(=O)(=O)c3cn(C)cn3)c2O[C@H]1CN(C)Cc1ccc(C(F)(F)F)cc1	i	nt	i	nt	i	nt
O=C(NCc1ccccc1)C1=C[C@@H](c2csc3ccccc23)C[C@@H](OCCCCO)O1	i	nt	i	nt	77.3	nt
C[C@@H]1CN([C@@H](C)CO)C(=O)Cc2cc(NS(=O)(=O)c3ccccc3)ccc2O[C@H]1CN(C)Cc1ccc(C(F)(F)F)cc1	i	nt	nt	nt	92	nt
